# Tests used:
# Assay in all cases: PBM binding z-score (relative to random genomic background probes); higher = stronger binding; sequences stand for … in GC…GCGATTGACAGCGTAGAATGAAGG
# [1] = test system: PPARg:RXRa DBDmut IVT, anti-RXR (DBD mutation: RXRa K156A/R161A, NR concentration 270 nM, RXRa partner concentration 90 nM)
# How it was run: (§1)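 For binding z-scores, the reference was random background probes on custom Agilent 4×180K protein-binding microarrays. These arrays were incubated 1 h with ligand-free nuclear receptor dimers in PBS pH 7.4, 2% milk, 0.02% Triton X-100, 1 mM DTT, 0.2 mg/mL BSA and 0.4 mg/ml salmon testes DNA. Fluorescence was scanned after antibody detection of each partner (one per run) and regression-normalized.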
# [2] = test system: PPARg:RXRa IVT, anti-PPARg (NR concentration 270 nM, RXRa partner concentration 90 nM)
# How it was run: as §1
# [3] = test system: PPARg DBDmut:RXRa IVT, anti-PPARg (DBD mutation: PPARg1 K132A/R137A, NR concentration 270 nM, RXRa partner concentration 90 nM)
# How it was run: as §1
# [4] = test system: PPARg DBDmut IVT, anti-PPARg (DBD mutation: PPARg1 K132A/R137A, NR concentration 270 nM)
# How it was run: as §1
# [5] = test system: PPARg homodimer (NR concentration 180 nM)
# How it was run: as §1
# [6] = test system: PXR:RXRa (NR concentration 270 nM, RXRa partner concentration 90 nM)
# How it was run: as §1
# [7] = test system: PXR homodimer (NR concentration 270 nM)
# How it was run: as §1
# [8] = test system: RARa:RXR (NR concentration 270 nM, RXRa partner concentration 90 nM)
# How it was run: as §1
# [9] = test system: RARa homodimer (NR concentration 270 nM)
# How it was run: as §1
# [10] = test system: RARb:RXRa (NR concentration 270 nM, RXRa partner concentration 90 nM)
# How it was run: as §1
# [11] = test system: RARb homodimer (NR concentration 270 nM)
# How it was run: as §1
# [12] = test system: RARg:RXRa (NR concentration 270 nM, RXRa partner concentration 90 nM)
# How it was run: as §1
# [13] = test system: RARg homodimer (NR concentration 270 nM)
# How it was run: as §1
# [14] = test system: RXRa DBDmut IVT, anti-RXR (DBD mutation: RXRa K156A/R161A, NR concentration 90 nM)
# How it was run: as §1
# [15] = test system: RXRa homodimer (NR concentration 180 nM)
# How it was run: as §1
# [16] = test system: THRa:RXRa (NR concentration 90 nM, RXRa partner concentration 90 nM)
# How it was run: as §1
# [17] = test system: THRa homodimer (NR concentration 90 nM)
# How it was run: as §1
# [18] = test system: VDR homodimer (NR concentration 270 nM)
# How it was run: as §1
Sequence,PBM binding z-score [1],PBM binding z-score [2],PBM binding z-score [3],PBM binding z-score [4],PBM binding z-score [5],PBM binding z-score [6],PBM binding z-score [7],PBM binding z-score [8],PBM binding z-score [9],PBM binding z-score [10],PBM binding z-score [11],PBM binding z-score [12],PBM binding z-score [13],PBM binding z-score [14],PBM binding z-score [15],PBM binding z-score [16],PBM binding z-score [17],PBM binding z-score [18]
CGTGAAAGTTCAACTAAGGTAACGTAAAGCACGC,-0.0451,1.86,0.513,0.603,2.63,5.31,3.52,3.81,1.22,5.19,4.13,5.55,6.12,4.76,4.3,5.32,1.64,3.71
GGCACGAGGGCAAGTTGATAGCAGAGTTTGATGG,2.14,1.32,-0.405,-1.03,0.282,1.01,0.171,0.665,-0.327,2.59,1.6,1.91,2.12,2.06,1.17,1.23,0.0135,1.58
CAAACTAGGTCAAGAAGTCAAAGTCCGCTTCCCG,7.86,8.35,2.53,3.42,2.98,1.49,0.206,2.77,0.734,4.05,3.2,4.44,4.23,1.32,2.97,2.65,0.74,0.478
GGAACGAGGGCAAAGTTGGTAGCATCTGTCGACG,4.05,3.9,0.127,-0.27,0.782,0.589,-0.136,0.765,-0.548,2.31,1.14,1.46,1.52,2.47,1.14,1.09,-0.0808,1.46
TGCCAAAGTTCAAAGGTAACGTAAGTATCCACAC,-0.203,3.58,0.542,1.37,4.73,6.14,4.67,7.24,1.95,5.19,3.8,6.37,6.18,4.65,7.16,3.44,-0.0439,5.01
GCTATTTGTTGAAAGGGCAACCGAATGATTCTCG,0.563,0.804,0.209,0.611,1.53,0.686,0.462,1.01,1.45,1.98,2.2,1.01,1.26,1.28,0.98,0.638,0.181,0.657
ACTATTAGTTGAGACGAGCGCAACCGATAGGTTG,-0.504,-0.34,0.343,0.844,-0.155,-0.542,0.00515,-0.474,-0.207,-0.278,-0.567,-0.546,0.138,-0.188,-0.211,-0.381,-0.708,-0.0904
CCGACTAGGGCAAAGGTTACCATACTCAGTACGA,5.49,6.42,0.866,0.896,2.04,2.23,-0.079,3.59,0.449,2.85,2.48,3.78,2.11,0.743,4.2,2.14,-0.117,0.229
CGTCAAAGTTTAAGGTAACGTAACAGAAAGCAGC,-0.15,0.591,0.678,-0.068,0.325,0.369,0.0704,0.975,0.46,2.12,0.852,0.923,1.7,1.29,0.482,3.1,3.1,-0.0381
CTCGAAACGTCGTGCTCAGGTGAGTATACCAAAC,-0.582,-0.171,-0.256,0.311,-0.393,-0.468,-0.608,-0.466,-0.557,-0.265,-0.132,-0.476,-0.311,-0.187,-0.479,0.94,0.555,-0.446
CAAACTAGGTCAAGATCAAAGTCGGTTTGTGCCA,8.24,8.61,5.86,4.95,2.34,1.31,-0.0944,2.05,0.622,4.02,2.77,3.45,4.74,1.66,2.69,2.75,0.747,0.787
CGAGCTAGGTCAGAACAGGACAGTGAAGGATGAT,1.93,1.04,-1.14,-1.15,0.363,0.798,-0.245,0.682,-0.341,2.89,2.11,2.12,3.53,0.0691,1.07,3.47,-0.106,-0.325
CCTACTGGGCCAAAAAGGTCATTCATGCCGATAA,3.69,3.97,-0.431,0.123,4.57,5.41,4.84,5.86,2.12,4.22,4.58,5.14,5.18,0.771,6.01,3.24,0.431,3.01
ATCGAAAGGTCGAGGTGAGAATAGAGAAAGGGAA,0.541,2.39,1.22,0.93,0.599,2.36,0.337,3.52,0.51,4.16,2.77,4.3,4.7,0.437,4.86,2.73,0.58,-0.0619
AGTCCAAGTTCAGGACGAGGTAACGTAAAGCACG,-0.641,0.15,-0.559,-0.0596,0.572,1.93,0.749,1.34,-0.0097,2.56,1.71,2.68,2.35,3.51,1.3,3.44,1.65,2.91
GCTACTAGGTCAACTGATGGTCAGCTAAAGCTCG,8,8.03,2.65,2.15,2.57,1.75,-0.307,3.07,0.12,4.25,3.31,5.27,5.19,1.63,3.06,2.9,0.994,0.21

Sequence,PBM binding z-score [1],PBM binding z-score [2],PBM binding z-score [3],PBM binding z-score [4],PBM binding z-score [5],PBM binding z-score [6],PBM binding z-score [7],PBM binding z-score [8],PBM binding z-score [9],PBM binding z-score [10],PBM binding z-score [11],PBM binding z-score [12],PBM binding z-score [13],PBM binding z-score [14],PBM binding z-score [15],PBM binding z-score [16],PBM binding z-score [17],PBM binding z-score [18]
ACTCGGAGGAAAAAGGTCAGAGCTACGCCAGTGA,-0.318,1.1,0.319,-0.672,1.74,2.65,0.00836,3.29,1.23,3.88,4.12,4.09,3.97,-0.291,3.67,2.24,-0.145,0.161
CGTCCAAGGTCAAGGTCAGTGAGAGAGACTCGAA,3.51,4.84,1.23,2.41,3.47,4.79,1.08,5.05,1.59,5.69,5.4,6.7,7.4,3.75,6.25,4.31,3.35,3.5
CCTCGGAGGACAACAGGAGGTTAGAGCTGCCAGA,-0.279,-0.491,-1.7,-1.73,-0.214,-0.222,-0.363,-0.127,-0.352,1.32,1.12,0.878,1.47,0.257,-0.0815,1.19,0.00678,0.0214
AATACAGGTTCATCGTAGGCCAGAGTACGCACAG,0.0837,0.966,1.55,1.09,0.907,3.55,1.4,2.46,0.533,1.8,1.46,2.54,1.39,4.66,3.17,3.66,0.0172,5.45
ACTAGTTGGTCAGCTGAGGTCACTCACAATTCGG,1.45,2.35,0.323,0.891,1.61,4.97,1.53,3.69,0.562,3.34,4.24,3.48,3.38,1.11,3.13,4.98,4.9,2.68
TCTTGTAGATCAATAGAGGTTAAGGAAGTGCGCT,1.91,0.959,0.906,0.773,0.732,2.58,0.412,1.96,0.894,1.04,1.1,0.898,0.454,0.775,1.61,2.38,-0.179,0.208
CCTTACGGGTTACGAGGTTATAGCACGACGAGCG,1.39,2.73,-0.246,1.02,1.32,1.95,0.0657,2.76,0.573,1.58,1.24,2.31,1.43,-0.0539,2.99,2.23,0.638,0.469
CTACCAACGTGAACAAGGTCGTTGATTACTATTC,0.278,0.249,0.577,1.06,0.913,1.72,1,1.4,0.795,0.631,1.42,0.533,0.432,1.53,0.896,1.82,1.41,1.88
TGAATGAGGTTATAACATCAGGGAACGTTGCAAA,0.822,1.57,1.79,0.499,0.614,0.813,-0.514,1.4,0.248,1.04,-0.0288,1.33,0.791,0.901,2.09,1.78,-0.00143,0.537
ATCGAAAGGTCGACGATGTGAGTATACACCGTTT,0.505,1.37,0.994,1.25,1.43,2.29,0.0146,3.17,0.516,3.94,2.66,3.8,3.82,1.13,4.27,1.91,-0.483,0.438
AGAACGAGGGGACGCTGAGTTGATAGCAGAGTAG,1.17,0.723,0.599,0.498,-0.427,-0.245,0.132,-0.589,-0.633,0.334,0.0721,0.0507,0.265,0.401,-0.0794,0.202,-0.233,1.16
CCGACTGGGGCAGAAAGGTTACCAAACCATCCGG,1.37,1.71,-0.76,-0.56,0.448,0.803,-0.532,1.58,-0.491,1.86,2.23,1.52,1.35,-0.609,1.66,0.905,-0.598,-0.377
CTTTACGGGTCACGAGGTTATAGCACGACGAGCG,5.55,6.46,1.86,2.29,2.93,4.96,0.279,6.19,0.513,4.81,4.15,6.33,5.71,2.53,7.44,3.92,1.66,2.28
AGAACGAGGGCACGCTGTGTTGATAGCAGAGTAG,4.43,3.96,0.394,-0.216,-0.372,0.28,-0.446,0.799,-0.803,2.39,1.05,1.82,2.12,1.76,1.23,1.53,-0.0988,0.651
GCAACTGGGGCAAAGCAGGTTACCATAAGGTTGG,5.89,5.52,0.219,-0.357,-0.0265,0.339,-0.607,0.838,-0.392,0.995,1.27,0.563,0.56,-0.0375,0.648,2.78,0.101,-0.248
